From PMC11062922 (Nature Chemical Biology, 2023)
Like-named read-outs stand apart in the source and are kept apart here.

Key:
[1] = test system: ATM; parameters: species or system human, MV4-11 + K-562 + COLO205 + SK-N-BE2 + OVCAR-8; conditions: read-out: apparent Kd, n = 1
[2] = test system: MAP3K1; parameters: species or system human, MV4-11 + K-562 + COLO205 + SK-N-BE2 + OVCAR-8; conditions: read-out: apparent Kd; compound concentrations:100 nM and 1000 nM (sheet 'Samples'); n = 1
[3] = test system: NUAK2; parameters: species or system human, MV4-11 + K-562 + COLO205 + SK-N-BE2 + OVCAR-8; conditions: read-out: apparent Kd; compound concentrations:100 nM and 1000 nM (sheet 'Samples'); n = 1
[4] = test system: PIK3CD; parameters: species or system human, MV4-11 + K-562 + COLO205 + SK-N-BE2 + OVCAR-8; conditions: read-out: apparent Kd, n = 1
[5] = test system: PLK1; parameters: species or system human, MV4-11 + K-562 + COLO205 + SK-N-BE2 + OVCAR-8; conditions: read-out: apparent Kd; compound concentrations: 100 nM and 1000 nM (sheet 'Samples'), CATDS: 0.443689991043278; n = 1
[6] = test system: AKT3; parameters: species or system human, MV4-11 + K-562 + COLO205 + SK-N-BE2 + OVCAR-8; conditions: read-out: apparent Kd, n = 1
[7] = test system: COX5A; parameters: species or system human, MV4-11 + K-562 + COLO205 + SK-N-BE2 + OVCAR-8; conditions: read-out: apparent Kd; compound concentrations: 100 nM and 1000 nM (sheet 'Samples'), CATDS: 0.36000634537809301; n = 1
[8] = test system: MAPKAPK2; parameters: species or system human, MV4-11 + K-562 + COLO205 + SK-N-BE2 + OVCAR-8; conditions: read-out: apparent Kd; compound concentrations: 100 nM and 1000 nM (sheet 'Samples'), CATDS: 0.330960581513286; n = 1
[9] = test system: EPHB2; parameters: species or system human, MV4-11 + K-562 + COLO205 + SK-N-BE2 + OVCAR-8; conditions: read-out: apparent Kd; compound concentrations: 100 nM and 1000 nM (sheet 'Samples'), CATDS: 5.4073383937865198E-2; n = 1
[10] = test system: EPHB4; parameters: species or system human, MV4-11 + K-562 + COLO205 + SK-N-BE2 + OVCAR-8; conditions: read-out: apparent Kd; compound concentrations: 100 nM and 1000 nM (sheet 'Samples'), CATDS: 6.1726409917068299E-2; n = 1
[11] = test system: ERCC2; parameters: species or system human, MV4-11 + K-562 + COLO205 + SK-N-BE2 + OVCAR-8; conditions: read-out: apparent Kd; compound concentrations: 100 nM and 1000 nM (sheet 'Samples'), CATDS: 5.5764348636942303E-2; n = 1
[12] = test system: GAK; parameters: species or system human, MV4-11 + K-562 + COLO205 + SK-N-BE2 + OVCAR-8; conditions: read-out: apparent Kd; compound concentrations: 100 nM and 1000 nM (sheet 'Samples'), CATDS: 5.4131734373928597E-2; n = 1
[13] = test system: MAPK11; parameters: species or system human, MV4-11 + K-562 + COLO205 + SK-N-BE2 + OVCAR-8; conditions: read-out: apparent Kd; compound concentrations: 100 nM and 1000 nM (sheet 'Samples'), CATDS: 5.3024764927667702E-2; n = 1
[14] = test system: MAPK9; parameters: species or system human, MV4-11 + K-562 + COLO205 + SK-N-BE2 + OVCAR-8; conditions: read-out: apparent Kd; compound concentrations: 100 nM and 1000 nM (sheet 'Samples'), CATDS: 4.8598107075800298E-2; n = 1
[15] = test system: PRKAG1; parameters: species or system human, MV4-11 + K-562 + COLO205 + SK-N-BE2 + OVCAR-8; conditions: read-out: apparent Kd; compound concentrations: 100 nM and 1000 nM (sheet 'Samples'), CATDS: 0.16537945718140701; n = 1
[16] = test system: PRKCQ; parameters: species or system human, MV4-11 + K-562 + COLO205 + SK-N-BE2 + OVCAR-8; conditions: read-out: apparent Kd; compound concentrations: 100 nM and 1000 nM (sheet 'Samples'), CATDS: 0.173893551056024; n = 1
[17] = test system: RPS6KA6; parameters: species or system human, MV4-11 + K-562 + COLO205 + SK-N-BE2 + OVCAR-8; conditions: read-out: apparent Kd; compound concentrations: 100 nM and 1000 nM (sheet 'Samples'), CATDS: 5.8254455151346002E-2; n = 1
[18] = test system: SRC; parameters: species or system human, MV4-11 + K-562 + COLO205 + SK-N-BE2 + OVCAR-8; conditions: read-out: apparent Kd; compound concentrations: 100 nM and 1000 nM (sheet 'Samples'), CATDS: 5.8386134416648999E-2; n = 1
[19] = test system: TNK1; parameters: species or system human, MV4-11 + K-562 + COLO205 + SK-N-BE2 + OVCAR-8; conditions: read-out: apparent Kd; compound concentrations: 100 nM and 1000 nM (sheet 'Samples'), CATDS: 8.7272147556640506E-2; n = 1
[20] = test system: TNK2; parameters: species or system human, MV4-11 + K-562 + COLO205 + SK-N-BE2 + OVCAR-8; conditions: read-out: apparent Kd; compound concentrations: 100 nM and 1000 nM (sheet 'Samples'), CATDS: 6.9926040964812697E-2; n = 1
[21] = test system: AURKB; parameters: species or system human, MV4-11 + K-562 + COLO205 + SK-N-BE2 + OVCAR-8; conditions: read-out: apparent Kd; compound concentrations:100 nM and 1000 nM (sheet 'Samples'); n = 1
[22] = test system: BMP2K; parameters: species or system human, MV4-11 + K-562 + COLO205 + SK-N-BE2 + OVCAR-8; conditions: read-out: apparent Kd; compound concentrations:100 nM and 1000 nM (sheet 'Samples'); n = 1
[23] = test system: CSNK2A1;CSNK2A3; parameters: species or system human, MV4-11 + K-562 + COLO205 + SK-N-BE2 + OVCAR-8; conditions: read-out: apparent Kd; compound concentrations:100 nM and 1000 nM (sheet 'Samples'); n = 1
[24] = test system: CSNK2A2; parameters: species or system human, MV4-11 + K-562 + COLO205 + SK-N-BE2 + OVCAR-8; conditions: read-out: apparent Kd; compound concentrations:100 nM and 1000 nM (sheet 'Samples'); n = 1
[25] = test system: JAK1; parameters: species or system human, MV4-11 + K-562 + COLO205 + SK-N-BE2 + OVCAR-8; conditions: read-out: apparent Kd; compound concentrations:100 nM and 1000 nM (sheet 'Samples'); n = 1
[26] = target: Q6ZSR9 (human, UniProt Q6ZSR9); parameters: species or system MV4-11 + K-562 + COLO205 + SK-N-BE2 + OVCAR-8; conditions: read-out: apparent Kd; compound concentrations:100 nM and 1000 nM (sheet 'Samples'); n = 1
Q6ZSR9, sequence (Q6ZSR9 whole entry, looked up): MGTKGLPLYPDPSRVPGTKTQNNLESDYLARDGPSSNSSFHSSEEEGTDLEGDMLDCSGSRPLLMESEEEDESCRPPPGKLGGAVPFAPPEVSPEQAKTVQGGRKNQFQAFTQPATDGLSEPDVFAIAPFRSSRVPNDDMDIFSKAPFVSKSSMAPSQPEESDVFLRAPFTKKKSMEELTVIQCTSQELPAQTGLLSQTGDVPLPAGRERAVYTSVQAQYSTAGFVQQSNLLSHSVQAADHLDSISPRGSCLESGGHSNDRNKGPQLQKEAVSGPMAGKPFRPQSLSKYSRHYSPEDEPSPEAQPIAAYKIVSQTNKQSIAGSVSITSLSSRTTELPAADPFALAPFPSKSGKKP

[27] = compound concentrations:100 nM and 1000 nM (sheet 'Samples')

C[C@@H](Oc1cc(-n2cnc3ccc(CN4CCN(C)CC4)cc32)sc1C(N)=O)c1ccccc1C(F)(F)F [GSK461364]
potency estimated from few doses [1, 27]: 264 nM | potency estimated from few doses [2]: 102 nM | potency estimated from few doses [3]: 1280 nM | potency estimated from few doses [4, 27]: 214 nM | potency estimated from few doses [5]: 42.1 nM

FC(F)(F)c1cccc(-c2nn3ncccc3c2-c2ccnc(Nc3ccc4c(c3)OCCO4)n2)c1 [GW827102X]
potency estimated from few doses ([6]; compound concentrations: 100 nM and 1000 nM (sheet 'Samples'), CATDS: 0.31242547502762402): 2070 nM | potency estimated from few doses [7]: 1560 nM | potency estimated from few doses [8]: 1830 nM

CC(C)(O)CCc1cccc(C(=O)c2cnn(-c3ccc(F)cc3)c2N)c1 [RO3200935-000]
potency estimated from few doses ([1]; compound concentrations: 100 nM and 1000 nM (sheet 'Samples'), CATDS: 0.124711216224064): 182 nM | potency estimated from few doses [9]: 1310 nM | potency estimated from few doses [10]: 862 nM | potency estimated from few doses [11]: 1180 nM | potency estimated from few doses [12]: 1300 nM | potency estimated from few doses [13]: 1400 nM | potency estimated from few doses [14]: 1970 nM | potency estimated from few doses ([4]; compound concentrations: 100 nM and 1000 nM (sheet 'Samples'), CATDS: 0.17871618509773601): 101 nM | potency estimated from few doses [15]: 114 nM | potency estimated from few doses [16]: 105 nM | potency estimated from few doses [17]: 1020 nM | potency estimated from few doses [18]: 1020 nM | potency estimated from few doses [19]: 366 nM | potency estimated from few doses [20]: 615 nM

NC(=O)Nc1sc(-c2ccc(F)cc2)cc1C(N)=O [GW789449X]
potency estimated from few doses [6, 27]: 1830 nM | potency estimated from few doses [21]: 1310 nM | potency estimated from few doses [22]: 1260 nM | potency estimated from few doses [23]: 1730 nM | potency estimated from few doses [24]: 1130 nM | potency estimated from few doses [25]: 711 nM | potency estimated from few doses [26]: 1370 nM
